In PubChem BioAssay (NCI):
This is part of a sample that, as a whole, favours compounds with a hit. Of some 79,000 tested, about 15% had one in any assay. Calls of active or inactive are those of the source. No stated cut-off is given here; in the data, active means growth inhibition above about 70%; inactive means the rest.

Tests used:
[1] = NCI Yeast Anticancer Drug Screen. Data for the rad52 strain (AID 147);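 further: 0% = growth of vehicle-treated control cultures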; conditions: S. cerevisiae rad52 mutant growth inhibition, active compounds read high
Procedure, shortened: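 Read-out: growth inhibition versus vehicle-treated controls. Cells were a DNA repair-deficient yeast strain treated with compounds.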

[2] = NCI Yeast Anticancer Drug Screen. Data for the wt1 strain (AID 149);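 further: 0% = growth of vehicle-treated wt1 cultures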; conditions: S. cerevisiae wt1 strain (SPY 50644) growth inhibition, active compounds read high
Procedure, shortened: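 Each compound is tested on wt1 yeast and the loss of growth versus vehicle gives the inhibition value.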

[3] = NCI Yeast Anticancer Drug Screen. Data for the rad50EPP+ strain (AID 151);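 further: 0% = growth of vehicle-treated control cultures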; conditions: S. cerevisiae rad50 mutant strain, active compounds read high
Procedure, shortened: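 Growth inhibition read against vehicle controls in rad50EPP+ yeast, a strain altered in DNA damage repair, after compound exposure.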

[4] = NCI Yeast Anticancer Drug Screen. Data for the mgt1 strain (AID 153); conditions: S. cerevisiae mgt1 mutant growth inhibition, active compounds read high
Procedure, shortened: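 mgt1 yeast grown with test compound; read-out is growth inhibition versus vehicle-treated cultures.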

[5] = NCI Yeast Anticancer Drug Screen. Data for the rad50 strain (AID 155);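 further: 0% = growth of vehicle-only cultures of the same strain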; conditions: S. cerevisiae rad50 strain growth inhibition, active compounds read high
Procedure, shortened: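 Vehicle-treated cultures provide the reference for the growth inhibition reported for compound-exposed, repair-deficient yeast.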

[6] = NCI Yeast Anticancer Drug Screen. Data for the mec2-1 strain (AID 157); conditions: S. cerevisiae mec2-1 strain, active compounds read high
Procedure, shortened: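 Yeast mec2-1 mutant treated with compound. Readout: growth inhibition vs vehicle controls.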

[7] = NCI Yeast Anticancer Drug Screen. Data for the rad14 strain (AID 159);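 further: 0% = growth of vehicle-treated control cultures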; conditions: S. cerevisiae rad14 strain growth inhibition, active compounds read high
Procedure, shortened: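 Inhibition of growth is reported for a repair-deficient yeast mutant following compound treatment, calculated relative to cultures that received vehicle.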

[8] = NCI Yeast Anticancer Drug Screen. Data for the sgs1 mgt1 strain (AID 161);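 further: 0% = growth of cultures given vehicle only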; conditions: S. cerevisiae sgs1 mgt1 strain, active compounds read high
Procedure, shortened: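 Read-out: growth inhibition vs vehicle controls. Cells: mutant yeast strain deficient in DNA damage repair.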

[9] = NCI Yeast Anticancer Drug Screen. Data for the CLN2oe strain (AID 163);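 further: 0% = growth of vehicle-only control cultures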; conditions: S. cerevisiae CLN2oe strain, active compounds read high
Procedure, shortened: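 Read-out: yeast growth inhibition, expressed relative to vehicle-only controls. The strain bears an engineered cell-cycle alteration.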

[10] = NCI Yeast Anticancer Drug Screen. Data for the cln2 rad14 strain (AID 165);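 further: 0% = growth equal to vehicle treated cultures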; conditions: S. cerevisiae cln2 rad14 strain, active compounds read high
Procedure, shortened: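 cln2 rad14 yeast strain; compound exposure; growth inhibition read vs vehicle controls.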

[11] = NCI Yeast Anticancer Drug Screen. Data for the bub3 strain (AID 167); conditions: S. cerevisiae bub3 mutant strain, active compounds read high
Procedure, shortened: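 Mutant yeast screening strain plus compound; vehicle-treated cultures serve as the 0% inhibition reference.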

[12] = NCI Yeast Anticancer Drug Screen. Data for the wt2 strain (AID 169); conditions: S. cerevisiae wt2 strain growth inhibition, active compounds read high
Procedure, shortened: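 Read-out: growth inhibition versus vehicle-treated control cultures after compound exposure of the yeast strain.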

[13] = NCI Yeast Anticancer Drug Screen. Data for the mlh1 strain (AID 171);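 further: 0% = growth of vehicle-treated control cultures of the same strain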; conditions: S. cerevisiae mlh1 strain growth inhibition, active compounds read high
Procedure, shortened: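 Read-out: growth inhibition versus vehicle controls. Strain: engineered yeast with a defined DNA repair or cell cycle defect, compound-treated.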

[14] = NCI Yeast Anticancer Drug Screen. Data for the sgs1 strain (AID 173);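 further: 0% = growth of vehicle-only control cultures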; conditions: S. cerevisiae sgs1 mutant, active compounds read high
Procedure, shortened: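 Read-out: yeast growth inhibition relative to vehicle controls, following compound exposure of a strain with a defined DNA repair/cell cycle alteration.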

[15] = NCI Yeast Anticancer Drug Screen. Data for the mlh1 rad18 strain (AID 175); conditions: S. cerevisiae mlh1 rad18 strain growth inhibition, active compounds read high
Procedure, shortened: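 Yeast w/ defined DNA-repair lesions; compound exposure; growth vs vehicle controls → % inhibition.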

[16] = NCI Yeast Anticancer Drug Screen. Data for the rad18 strain (AID 177); conditions: S. cerevisiae rad18 mutant growth inhibition, active compounds read high
Procedure, shortened: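 Readout: growth inhibition vs vehicle controls. Cells: genetically altered yeast strain, DNA repair defect.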

[17] = at 5.0 µM (retest, dose inferred, filed as 0.5)
[18] = at 50.0 µM (retest, dose inferred, filed as 5.0)

Measured: growth inhibition

O=C1C=C(Br)C(=O)c2ccccc21
inactive: [1]; at 1.2 µM 6% | [1]; at 3.7 µM 19% | [2]; at 1.2 µM 10% | [2]; at 3.7 µM 23% | [3]; at 1.2 µM 19% | [3]; at 3.7 µM 39% | [4]; at 1.2 µM 11% | [4]; at 3.7 µM 18% | [5]; at 1.2 µM 9% | [5]; at 3.7 µM 46% | [5]; [17] 27% | [6]; at 1.2 µM 17% | [6]; at 3.7 µM 37% | [6]; [17] 39% | [7]; at 1.2 µM 10% | [7]; at 3.7 µM 24% | [8]; [17] 57% | [9]; at 1.2 µM 5% | [9]; at 3.7 µM 9% | [9]; at 11.0 µM 47% | [10]; [17] 5% | [11]; at 1.2 µM 22% | [11]; at 3.7 µM 44% | [12]; at 1.2 µM 13% | [12]; at 3.7 µM 28% | [13]; at 1.2 µM 8% | [13]; at 3.7 µM 11% | [14]; at 1.2 µM 8% | [14]; at 3.7 µM 19% | [15]; [17] 53% | [16]; at 1.2 µM 5% | [16]; at 3.7 µM 11%
active: [1]; at 11.0 µM 94% | [1]; at 33.0 µM 99% | [1]; at 100.0 µM 99% | [2]; at 11.0 µM 73% | [2]; at 33.0 µM 99% | [2]; at 100.0 µM 99% | [3]; at 11.0 µM 95% | [3]; at 33.0 µM 99% | [3]; at 100.0 µM 98% | [4]; at 11.0 µM 96% | [4]; at 33.0 µM 99% | [4]; at 100.0 µM 99% | [5]; at 11.0 µM 98% | [5]; at 33.0 µM 99% | [5]; [18] 99% | [5]; at 50.0 µM 99.2% | [5]; at 100.0 µM 99% | [6]; at 11.0 µM 97% | [6]; at 33.0 µM 99% | [6]; [18] 99% | [6]; at 50.0 µM 99.2% | [6]; at 100.0 µM 99% | [7]; at 11.0 µM 98% | [7]; at 33.0 µM 99% | [7]; at 100.0 µM 99% | [8]; [18] 99% | [8]; at 50.0 µM 99.2% | [9]; at 33.0 µM 99% | [9]; at 100.0 µM 99% | [10]; [18] 99% | [10]; at 50.0 µM 99.1% | [11]; [17] 86% | [11]; at 11.0 µM 99% | [11]; at 33.0 µM 99% | [11]; [18] 99% | [11]; at 50.0 µM 99% | [11]; at 100.0 µM 99% | [12]; at 11.0 µM 90% | [12]; at 33.0 µM 99% | [12]; at 100.0 µM 99% | [13]; at 11.0 µM 98% | [13]; at 33.0 µM 99% | [13]; at 100.0 µM 99% | [14]; at 11.0 µM 93% | [14]; at 33.0 µM 99% | [14]; at 100.0 µM 99% | [15]; [18] 99% | [15]; at 50.0 µM 99.1% | [16]; at 11.0 µM 82% | [16]; at 33.0 µM 99% | [16]; at 100.0 µM 98%
